Holding throughout (experiment): universal protein binding microarray (PBM); transcription factors of Arabidopsis thaliana; high values mean tight binding
In one test the target is T1, GST-ANAC092(1-176) (Arabidopsis thaliana, UniProt Q9FKA0 1-176).
T1 sequence: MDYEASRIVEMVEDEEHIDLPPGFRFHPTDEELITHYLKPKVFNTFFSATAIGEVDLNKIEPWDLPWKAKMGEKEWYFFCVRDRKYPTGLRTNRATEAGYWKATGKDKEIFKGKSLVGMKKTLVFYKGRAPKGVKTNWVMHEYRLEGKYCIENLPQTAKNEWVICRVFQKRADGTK
To be noted: protein: recombinant; tags: GST; chain copies: 2; dsDNA, one strand shown. An outline of the steps:
(§1)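 Each value is a normalised enrichment score (E-score) describing binding. The GST-tagged proteins, NAC-domain, full-length or DNA-binding-domain, were induced in cells (zinc-finger proteins with zinc acetate added) and purified on glutathione–Sepharose 4B. They were applied at 200 to 500 nM final, in duplicate, to double-stranded custom all-10-mer Agilent 4 × 180K arrays, and gapped and ungapped 8-mers were scored.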

In the next test the target is GST-NTL6(1-168) (Arabidopsis thaliana, UniProt Q9SCK6 1-168). To be noted: protein: recombinant; tags: GST; chain copies: 2; dsDNA, one strand shown. In outline: as §1
GST-NTL6(1-168), sequence (Q9SCK6 1-168): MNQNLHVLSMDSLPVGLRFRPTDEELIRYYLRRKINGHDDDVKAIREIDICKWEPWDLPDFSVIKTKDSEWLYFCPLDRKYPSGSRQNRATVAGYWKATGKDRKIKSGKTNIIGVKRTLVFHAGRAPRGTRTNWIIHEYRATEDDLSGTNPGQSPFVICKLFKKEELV
The next test has as its target T2, GST-ANAC055(1-171) (Arabidopsis thaliana, UniProt Q9LDY8 1-171).
T2 sequence: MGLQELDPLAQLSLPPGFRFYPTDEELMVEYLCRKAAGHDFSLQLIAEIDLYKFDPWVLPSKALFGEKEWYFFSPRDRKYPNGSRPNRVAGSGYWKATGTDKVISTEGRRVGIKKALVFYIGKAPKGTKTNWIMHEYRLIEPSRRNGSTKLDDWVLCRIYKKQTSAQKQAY
The conditions noted are these: protein: recombinant; tags: GST; chain copies: 2; dsDNA, one strand shown. An outline of the steps:
as §1

A further test concerns the target T3, GST-ATAF1 NAC domain (Arabidopsis thaliana, UniProt Q39013 7-158).
T3 sequence: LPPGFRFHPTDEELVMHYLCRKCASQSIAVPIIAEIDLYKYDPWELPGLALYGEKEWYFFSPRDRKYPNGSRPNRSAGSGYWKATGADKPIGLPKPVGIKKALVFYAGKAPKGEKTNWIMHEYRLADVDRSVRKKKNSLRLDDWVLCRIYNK
The conditions noted are these: protein: recombinant; tags: GST; chain copies: 2; dsDNA, one strand shown. An outline of the steps: as §1

Another test deals with T4, GST-NAP(1-166) (Arabidopsis thaliana, UniProt O49255 1-166).
T4 sequence: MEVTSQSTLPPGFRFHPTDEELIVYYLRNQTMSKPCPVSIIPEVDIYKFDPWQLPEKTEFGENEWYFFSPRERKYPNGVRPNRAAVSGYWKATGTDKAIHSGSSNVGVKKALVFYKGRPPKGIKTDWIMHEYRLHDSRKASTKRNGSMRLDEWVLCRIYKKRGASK
To be noted: protein: recombinant; tags: GST; chain copies: 2; dsDNA, one strand shown. In outline: as §1

A further test deals with T5, GST-NTL8 NAC domain (Arabidopsis thaliana, UniProt Q9XIN7 14-156).
T5 sequence: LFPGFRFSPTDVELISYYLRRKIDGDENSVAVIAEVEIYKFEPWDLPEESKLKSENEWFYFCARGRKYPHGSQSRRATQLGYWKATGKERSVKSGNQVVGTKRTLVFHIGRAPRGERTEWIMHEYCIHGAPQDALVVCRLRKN
To be noted: protein: recombinant; tags: GST; chain copies: 2; dsDNA, one strand shown. An outline of the steps: as §1

The target in a further test is T6, GST-VND3 NAC domain (Arabidopsis thaliana, UniProt Q9FH59 12-162).
T6 sequence: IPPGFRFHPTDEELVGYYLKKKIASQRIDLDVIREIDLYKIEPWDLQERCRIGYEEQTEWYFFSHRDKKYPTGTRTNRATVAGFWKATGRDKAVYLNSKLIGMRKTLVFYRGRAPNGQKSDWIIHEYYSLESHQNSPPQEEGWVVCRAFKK
The conditions noted are these: protein: recombinant; tags: GST; chain copies: 2; dsDNA, one strand shown. An outline of the steps: as §1

Another test has as its target T7, GST-VND7 NAC domain (Arabidopsis thaliana, UniProt Q9C8W9 9-158).
T7 sequence: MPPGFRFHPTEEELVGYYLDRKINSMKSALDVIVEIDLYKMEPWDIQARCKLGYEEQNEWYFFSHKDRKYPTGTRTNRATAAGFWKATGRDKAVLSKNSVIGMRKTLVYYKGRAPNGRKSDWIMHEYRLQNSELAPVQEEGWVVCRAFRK
The conditions noted are these: protein: recombinant; tags: GST; chain copies: 2; dsDNA, one strand shown. In outline: as §1

In test [1] the target is T8, GST-ANAC092(1-285) full length (Arabidopsis thaliana, UniProt Q9FKA0 1-285).
T8 sequence: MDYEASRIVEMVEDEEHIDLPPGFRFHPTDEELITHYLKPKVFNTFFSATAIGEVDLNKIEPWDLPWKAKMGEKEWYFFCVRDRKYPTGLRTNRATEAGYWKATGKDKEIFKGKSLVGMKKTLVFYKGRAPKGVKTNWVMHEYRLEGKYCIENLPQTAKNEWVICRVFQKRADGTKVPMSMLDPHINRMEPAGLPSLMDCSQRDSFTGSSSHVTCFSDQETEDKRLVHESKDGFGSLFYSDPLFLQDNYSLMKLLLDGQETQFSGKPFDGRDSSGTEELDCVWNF
The conditions noted are these: protein: recombinant; tags: GST; chain copies: 2; dsDNA, one strand shown. An outline of the steps: as §1

For the next test, the target named is GST-WRKY1(266-371) (Arabidopsis thaliana, UniProt Q9SI37 266-371). The conditions noted are these: protein: recombinant; tags: GST; dsDNA, one strand shown. An outline of the steps:
as §1

In the next test the target is T9, GST-ANAC019 NAC domain (Arabidopsis thaliana, UniProt Q9C932 14-162).
T9 sequence: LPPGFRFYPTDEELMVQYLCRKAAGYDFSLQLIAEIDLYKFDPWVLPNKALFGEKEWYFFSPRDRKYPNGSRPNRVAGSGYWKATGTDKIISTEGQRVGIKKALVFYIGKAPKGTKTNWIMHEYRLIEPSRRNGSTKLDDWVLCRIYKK
The conditions noted are these: protein: recombinant; tags: GST; chain copies: 2; dsDNA, one strand shown. An outline of the steps:
as §1

A further test addresses T10, GST-NST2(1-184) (Arabidopsis thaliana, UniProt Q9M274 1-184).
T10 sequence: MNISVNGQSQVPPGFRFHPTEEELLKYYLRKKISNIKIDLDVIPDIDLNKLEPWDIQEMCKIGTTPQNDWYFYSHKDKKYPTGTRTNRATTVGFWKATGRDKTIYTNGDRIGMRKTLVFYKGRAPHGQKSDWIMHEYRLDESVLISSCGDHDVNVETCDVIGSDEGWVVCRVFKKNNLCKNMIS
The conditions noted are these: protein: recombinant; tags: GST; chain copies: 2; dsDNA, one strand shown. In outline: as §1

GST-WRKY1(266-371), sequence (Q9SI37 266-371): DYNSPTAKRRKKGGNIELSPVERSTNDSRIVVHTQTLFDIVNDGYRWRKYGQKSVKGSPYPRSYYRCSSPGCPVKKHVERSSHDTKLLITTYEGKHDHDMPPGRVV

For AGAGGGAA, the binding signal with GST-ANAC092(1-176) turned out to be 0.114 E-score; with GST-NTL6(1-168), 0.178 E-score; in the test with GST-ANAC055(1-171), 0.0527 E-score; with GST-ATAF1 NAC domain, 0.0736 E-score; with GST-NAP(1-166), 0.111 E-score; in the test with GST-NTL8 NAC domain, 0.447 E-score. Besides, the binding signal with GST-VND3 NAC domain turned out to be 0.0709 E-score; in the test with GST-VND7 NAC domain, 0.0972 E-score.

ATTGGTCA: the binding signal was determined as 0.0884 E-score in the test with GST-ANAC092(1-176), 0.105 E-score in [1], 0.0748 E-score with GST-VND3 NAC domain and 0.454 E-score in the test with GST-WRKY1(266-371).

In the case of GCACGGTA, the binding signal with GST-ANAC092(1-176) is 0.375 E-score; with GST-ANAC019 NAC domain it was 0.2 E-score; with GST-ANAC055(1-171) it was 0.189 E-score; in the test with GST-ATAF1 NAC domain, 0.134 E-score; in [1], 0.408 E-score; with GST-NAP(1-166), 0.102 E-score. For the same sequence, the values for the binding signal with GST-VND3 NAC domain and with GST-VND7 NAC domain were 0.124 E-score and 0.122 E-score, respectively.

As for AATGTCAA, the binding signal was found to be 0.155 E-score in the test with GST-ANAC055(1-171); 0.19 E-score with GST-ATAF1 NAC domain; 0.13 E-score with GST-NAP(1-166); 0.0715 E-score in the test with GST-NST2(1-184); 0.104 E-score with GST-VND3 NAC domain; 0.0638 E-score with GST-VND7 NAC domain. In addition, in the test with GST-WRKY1(266-371), the binding signal was 0.404 E-score.

As to CAAGACCA, the binding signal turned out to be 0.106 E-score with GST-ANAC092(1-176); 0.0845 E-score in the test with GST-NTL6(1-168); 0.092 E-score in the test with GST-ANAC055(1-171); 0.0751 E-score with GST-ATAF1 NAC domain; 0.0893 E-score with GST-NST2(1-184); 0.0681 E-score in the test with GST-VND3 NAC domain. Further, in the test with GST-WRKY1(266-371), the binding signal was 0.408 E-score.

Consider TACAGTCA, for which the binding signal in the test with GST-ANAC019 NAC domain is 0.109 E-score; with GST-ANAC055(1-171) it was 0.0559 E-score; with GST-ATAF1 NAC domain, 0.107 E-score; in [1] it was 0.131 E-score; in the test with GST-NTL8 NAC domain, 0.0899 E-score; with GST-VND3 NAC domain it was 0.167 E-score. The binding signal with GST-VND7 NAC domain stood at 0.0649 E-score; in the test with GST-WRKY1(266-371), 0.404 E-score.

As to TCTGGTCA, the binding signal came to 0.059 E-score in the test with GST-VND3 NAC domain and 0.455 E-score in the test with GST-WRKY1(266-371).

Turning to GGATTGAC, the binding signal in the test with GST-ANAC092(1-176) was 0.0627 E-score; in the test with GST-NTL6(1-168), 0.0579 E-score; with GST-ANAC019 NAC domain, 0.102 E-score; with GST-ANAC055(1-171), 0.0598 E-score; in the test with GST-NAP(1-166), 0.0556 E-score; with GST-NST2(1-184) it was 0.12 E-score. The binding signal with GST-VND3 NAC domain is 0.094 E-score; with GST-WRKY1(266-371), 0.459 E-score.

TATGACCA: the binding signal is 0.117 E-score with GST-VND3 NAC domain and 0.424 E-score with GST-WRKY1(266-371).

For the sequence AGTCAACT, the binding signal in the test with GST-ANAC019 NAC domain was 0.183 E-score; in the test with GST-ATAF1 NAC domain it was 0.0655 E-score; with GST-VND3 NAC domain, 0.0667 E-score; in the test with GST-VND7 NAC domain, 0.0783 E-score; with GST-WRKY1(266-371), 0.486 E-score.

AAAGTCGT: the binding signal with GST-ANAC019 NAC domain came to 0.29 E-score; with GST-ANAC055(1-171), 0.271 E-score; with GST-ATAF1 NAC domain, 0.258 E-score; with GST-NAP(1-166), 0.132 E-score; with GST-NST2(1-184) it was 0.13 E-score; in the test with GST-VND3 NAC domain it was 0.145 E-score. Also, the results for the binding signal in the test with GST-VND7 NAC domain and with GST-WRKY1(266-371) were 0.176 E-score and 0.429 E-score, respectively.

As to GTTGGTCA, the binding signal turned out to be 0.182 E-score with GST-ANAC055(1-171); 0.131 E-score with GST-ATAF1 NAC domain; 0.117 E-score with GST-NAP(1-166); 0.0931 E-score in the test with GST-VND3 NAC domain; 0.0967 E-score in the test with GST-VND7 NAC domain; 0.448 E-score in the test with GST-WRKY1(266-371).

Regarding ATATTGAC, the binding signal with GST-ATAF1 NAC domain amounted to 0.167 E-score; with GST-NAP(1-166) it was 0.178 E-score; with GST-VND3 NAC domain, 0.169 E-score; with GST-VND7 NAC domain it was 0.0695 E-score; with GST-WRKY1(266-371), 0.453 E-score.

Turning to ATGGTCAA, the binding signal worked out at 0.05 E-score in the test with GST-NTL6(1-168); 0.0866 E-score in the test with GST-ANAC055(1-171); 0.155 E-score in the test with GST-ATAF1 NAC domain; 0.0826 E-score with GST-NST2(1-184); 0.138 E-score with GST-VND3 NAC domain; 0.485 E-score in the test with GST-WRKY1(266-371).

CCACGGAA: the binding signal in the test with GST-ANAC092(1-176) is 0.219 E-score; in the test with GST-NTL6(1-168), 0.117 E-score; with GST-ANAC019 NAC domain, 0.427 E-score; in the test with GST-ANAC055(1-171), 0.326 E-score; with GST-ATAF1 NAC domain it was 0.211 E-score; in test [1], 0.244 E-score. Also, the binding signal in the test with GST-NAP(1-166) came out at 0.149 E-score; with GST-NST2(1-184) it was 0.123 E-score; in the test with GST-NTL8 NAC domain, 0.107 E-score; with GST-VND3 NAC domain, 0.343 E-score; in the test with GST-VND7 NAC domain, 0.316 E-score.

These data come from PMC4081100, “A DNA-binding-site landscape and regulatory network analysis for NAC transcription factors in Arabidopsis thaliana”.
